Screens as filed in PubChem BioAssay.
TDP1 cell CPT: qHTS for Inhibitors of human tyrosyl-DNA phosphodiesterase 1 (TDP1): qHTS in cells in presence of CPT. chicken DT40 Tdp1-/-;hTDP1 cells + 20 nM CPT, ATP luminescence, 48 h. Potency, µM (series often up to 46.2 µM), inactives show at the highest dose activity change, negative = growth inhibition, most hits filed as inhibitors. actives 12% (n = 420,000). AID 686979, 2013; note: potency is the fitted concentration of half-maximal effect; nearly all actives have a fitted effect of over 55% in size
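Chicken DT40 Tdp1-/- cells stably complemented with human TDP1 were seeded at 400 cells/well in medium containing 20 nM camptothecin, exposed to pin-transferred compounds, and grown at 37 °C for at least 48 hr. Viability was read as ATP luminescence.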
HT1080NT lethal: qHTS for induction of synthetic lethality in tumor cells producing 2HG: qHTS for the HT-1080-NT fibrosarcoma cell line; HT-1080-NT fibrosarcoma viability, CellTiter-Glo ATP luminescence, 48 h; Potency, µM (series often up to 46.1 µM), for the others: top-dose activity, negative = less viability, hits mostly cytotoxic; actives 1.6% (n = 360,000); AID 686970, 2013;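 note: NT is the 2HG producing partner of a matched IDH1 knockdown line; potency is the fitted concentration of half-maximal effect; 0% = DMSO-treated cells and -100% = media-only wells without cells; nearly all actives have a fitted effect of over 55% in size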
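Read-out is CellTiter-Glo luminescence after 10 minutes at room temperature, following 48 hours' compound treatment of HT-1080-NT cells (750 cells/well, RPMI, 5% FBS, 37 degrees C).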
TDP1 cell noCPT: qHTS for Inhibitors of human tyrosyl-DNA phosphodiesterase 1 (TDP1): qHTS in cells in absence of CPT; DT40 Tdp1-/- hTDP1 cells, no CPT, ATP luminescence, 48 h; Potency, µM (titrated, usually from 46.2 µM), inactives show at the top dose activity change, negative = growth inhibition, actives largely listed as inhibitors; actives 15% (n = 420,000); AID 686978, 2013; note: potency is the fitted concentration of half-maximal effect; nearly all actives have a fitted effect of over 55% in size
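Stably hTDP1-transfected Tdp1-null chicken DT40 cells were treated with library compounds minus camptothecin and grown for at least 48 hr at 37 °C, after which cellular ATP was quantified by luminescence.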
HT1080 IDH1KD tx: qHTS for induction of synthetic lethality in tumor cells producing 2HG: qHTS for the HT-1080-IDH1KD cell line; Potency, µM (top dose mostly 46.1 µM), inactives show top-dose activity, negative = toxicity, actives largely listed as cytotoxic; AID 686971, 2013; actives 2% (n = 360,000); HT-1080 IDH1 knockdown viability, ATP luminescence, 48 h;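 note: potency is the fitted concentration of half-maximal effect; 0% = DMSO wells and -100% = cell-free medium wells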
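Using the IDH1-knockdown HT-1080 line run in the same batch and compound series as the NT line, viability after 48 h at 37 °C was determined by CellTiter-Glo luminescence and expressed as % activity.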
IL-1B inflam inh: qHTS for Inhibitors of Inflammasome Signaling: IL-1-beta AlphaLISA Primary Screen. activity change, % at 57.5 µM. actives 4.7% (n = 360,000). AID 743279, 2014. THP-1 LPS/ATP IL-1B secretion, AlphaLISA, 16 h; hits give low values; in the data active = activity change below about -50%; inconclusive = mostly about -30% to -49%
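THP-1 cells pretreated 1 hr with compounds (up to 57.5 uM final), then stimulated with LPS (250 ng/mL final) plus ATP (1.25 mM final); secreted IL-1B measured by AlphaLISA after 16 hr, decreased signal indicating inhibition.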
An asterisk follows results filed as active; ? = inconclusive; . = not tested or not shown; [ ] = another dose, or the depositor's remark. Sampled rows, rich in hits. Any-hit rate of the full collection: about 19%. Unless noted, calls come from the whole dose curve; as a rule, active = well fitted curve in the direction sought with a large enough effect; inconclusive = small, poorly fitted or top-dose-only effect, or another doubt; inactive = no such curve, though single readings can be large; an effect the other way counts as inactive or inconclusive. Unless noted, % is set by controls: 0 for no effect and ±100 for the full control effect.

SMILES | TDP1 cell CPT | HT1080NT lethal | TDP1 cell noCPT | HT1080 IDH1KD tx | IL-1B inflam inh
COc1ccc(OC)c(S(=O)(=O)Nc2ccc(C(C)=O)cc2)c1 | 11µM* | -1% | 18µM* | ? | 14
Cc1cc(C)c(S(=O)(=O)N2CCN(C(=O)c3cc(=O)[nH]c4ccccc34)CC2)c(C)c1 | 15µM* | -5%[9.24 µM] | 16µM* | -4% | -13
O=c1cc(N2CCCCC2)c(-c2ccccc2)nn1Cc1ccc(Cl)cc1Cl | ? | ? | 18µM* | ? | -2
COc1ccccc1OCCNC(=O)c1cccc(S(=O)(=O)N2CC(C)OC(C)C2)c1 (stereo unspecified) | ? | 9% | ? | 2% | 0
Cc1oc(-c2ccoc2)nc1CN(CC1CCC(=O)N1)C(C)C (stereo unspecified) | 9% | 0% | -5% | -18% | 2
C/C(=N\NC(=S)NC1CCCCC1)c1ccc(OC(F)F)cc1OC(F)F | 26µM* | ? | 26µM* | ? | ?
CN(Cc1ccccc1)C(=O)CSc1nc2c(c(C(F)(F)F)n1)CCc1ccccc1-2 | 29µM* | 0% | ? | 1% | ?
CC(C)(C)c1ccc(CC(=O)N2CCC2(C)C(=O)NS(=O)(=O)c2ccc(F)cc2F)cc1 (stereo unspecified) | -6% | 29% | -5% | 6% | -51*
COc1ccccc1-c1cccc([C@@H]2C[C@H]3[C@H](CON3C)CN2C)c1 | 14% | 2% | -16% | 2% | 2
Cc1cc(C)c2cc(CN(CCO)C(=O)NC3CCCCC3)c(=O)[nH]c2c1 | 6% | -2% | 7% | -4% | -52*
COc1ccccc1C1CCN(Cc2ccc(C)cc2)CC1 | ? | -23% | ? | -13% | -15
C[C@H]1C=C2C=C[C@H](C)[C@H](CC[C@@H]3C[C@@H](O)CC(=O)O3)[C@H]2[C@@H](OC(=O)[C@@H](C)CCO)C1 | 27µM* | . | 27µM* | . | .
CCc1ccc(-c2nn(CC(=O)NC3CCCC3)c3c2cnc2ccc(C)cc23)cc1 | -19% | . | -4% | . | .
CCC(=O)N1c2ccc(S(=O)(=O)CCC(=O)NC3CCCC3)cc2CC1C (stereo unspecified) | -27% | 5% | -3% | 3% | 19
CCOC(=O)[C@H]1[C@H]2COc3ccc(Br)cc3[C@@H]2N2C(=O)c3cc(Br)ccc3NC(=O)[C@@]12C | ? | -9% | 18µM* | -17% | -14
Cc1cccc(-n2nnnc2SCc2csc(-c3ccccc3)n2)c1 | -10% | 8% | ? | 5% | -1
COc1ccc(NC(=O)CSc2ccc3ccccc3c2)cc1S(=O)(=O)N1CCCCC1 | 23µM* | -1% | 16µM* | -3% | -4
COc1ccc(N2CCN(C(=O)COC(=O)COc3cccc(C(F)(F)F)c3)CC2)cc1 | -16% | 5%[9.24 µM] | 13% | 3% | 5
CO/N=C\c1cc(C(=O)c2ccc(Cl)cc2Cl)cn1C | -19% | -9% | ? | -1% | -62*
CCCC(C(=O)NC1CCCC1)N(C(=O)c1snc(C(N)=O)c1N)c1ccc(OCC)cc1 (stereo unspecified) | -20% | 1% | 21µM* | 0% | -59*
CCNC(=S)N(CCc1ccccc1C)Cc1cc2cc(OC)c(OC)cc2[nH]c1=O | -18% | 1% | 3% | 3% | -2
O=C(Nc1ccccc1F)c1ccc(OCc2ccccc2)cc1 | -20% | -14% | -23% | -11% | 0
COc1cccc(C(=O)Nc2cccc(-c3ccccc3)c2)c1 | ? | 1% | ? | -4% | 6
O=C1C2C(C(=O)N1/N=C/c1cc(Br)cc([N+](=O)[O-])c1O)C1C=CC2C12CC2 (stereo unspecified) | ? | -27% | 16µM* | -27% | ?
OC(COc1ccc(CNCCc2ccc(C(F)(F)F)cc2)cc1)CN1CCCCC1 (stereo unspecified) | 4.6µM* | 23µM* | 5.8µM* | 23µM* | -24
SMILES | TDP1 cell CPT | HT1080NT lethal | TDP1 cell noCPT | HT1080 IDH1KD tx | IL-1B inflam inh
Cc1ccc(C23CC4CC(CC(C(=O)N(C)C)(C4)C2)C3)cc1 | ? | 0% | 21µM* | -13% | -19
CCOC(=O)c1cc(C(C)=O)n2ccccc12 | -3% | 0% | 1% | -2% | -12
COc1ccc(OC)c(NC(=O)c2cccc(N3C(=O)C4C5C=CC(C6CC56)C4C3=O)c2)c1 (stereo unspecified) | 16µM* | ? | 12µM* | -5% | -3
Cc1cccc(C)c1NC(=O)COC(=O)/C=C/c1ccc(S(=O)(=O)N2CCOCC2)cc1 | -5% | 0% | -5% | 1% | 0
O=C(Nc1ccccc1)c1ccc(N2CCN(c3ccccc3)CC2)c(S(=O)(=O)N2CCOCC2)c1 | 7% | 0% | 17% | 0% | -16
Cc1ccc(S(=O)(=O)Nc2cccc3cccnc23)cc1 | ? | -2% | 21µM* | -20% | -97*
C/C(=N\NC(=O)c1ccc(Cl)cc1)c1cccs1 | -17% | 1% | ? | -8% | -63*
Cc1c(CNCc2cccs2)c(C(=O)O)c(C)n1Cc1ccccc1 | -23% | 7% | -25% | 6% | -1
COC(=O)C1=C(COc2ccc(C=O)cc2OC)NC(=O)NC1c1cc(C)ccc1C (stereo unspecified) | ? | 5% | 15µM* | 11% | 20
O=C(COC(=O)c1cc(S(=O)(=O)N2CCOCC2)ccc1O)Nc1ccc2c(c1)OCO2 | 3% | 10% | 13% | 6% | -10
Cc1c(C(=O)N2CCCC2)oc2c1-c1nn(CC(=O)NCc3ccccc3Br)cc1CC2 | ? | . | 21µM* | . | .
O=C(CC(SCc1ccco1)c1ccc(O)cc1)c1cccs1 (stereo unspecified) | ? | -12% | 23µM* | -4% | -52*
COC(=O)C1CCN(c2csc3ccc(Cl)cc3c2=O)CC1 | -29% | . | -21% | . | .
Cc1ccc(NC(=O)c2c(C)oc3ncnc(N4CCCCC4)c23)cc1Cl | 16µM* | . | 16µM* | . | .
Cc1ccccc1OCC(=O)Nc1ccccc1N1CCOCC1 | -18% | -13% | 10µM* | -10% | 9
CCc1c(C)nc2ncnn2c1Nc1ccccc1C | ? | -16% | ? | -10% | 16
